About 79,000 compounds went through this panel and 15% of them were active in at least one assay; those are over-represented in the sample as a whole. A number with no mark means an inactive call. Activity calls are given as the source filed them. Cut-off read from the data, not from the text of the source: active = growth inhibition above about 70%; inactive = the rest.
Experiment: NCI Yeast Anticancer Drug Screen. Data for the sgs1 mgt1 strain (AID 161);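 note: 0% = growth of cultures given vehicle only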
Settings: S. cerevisiae sgs1 mgt1 strain, at 5.0 µM (retest, dose inferred, filed as 0.5), active compounds read high
In short: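 Compounds are added to genetically altered yeast, and growth is compared with cultures given vehicle alone to give percent inhibition.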

| Structure (SMILES) | growth inhibition |
| --- | --- |
| CCOC(=O)c1ccc([N+](=O)[O-])o1 | 3% |
| O=C(NCCc1c(-c2ccccc2)[nH]c2ccccc12)C(F)(F)F | 10% |
| c1cc[c]([Sn]([NH]c2ncnc3[nH]cnc23)([NH]c2ncnc3[nH]cnc23)[c]2ccccc2)cc1 | 2% |
| CCCCN(CCCC)CCC(O)(c1ccc(OC)c2ccccc12)C(O)(CCN(CCCC)CCCC)c1ccc(OC)c2ccccc12 (centres undefined) | 60% |
| CC(C)(C)c1ccc(OC(=O)Nc2ccc(Cl)cc2[N+](=O)[O-])c(Br)c1 | 3% |
| COC(=O)CCC(NC(=S)N/N=C/c1ccccn1)C(=O)OC (centres undefined) | -25% |
| O=C(Nc1ccccc1)OCCc1ccc(Br)cc1 | -1% |
| Cc1[nH]c2ccccc2c1/C=C1\C(=O)C2CCC1C2 (centres undefined) | -6% |
| O=[N+]([O-])c1ccc2c(c1)OCO2 | -2% |
| CC(CO)[C@H]1OC(=O)C=C2[C@@]13O[C@@H]3[C@H]1OC(=O)[C@@]3(C)[C@H]4O[C@H]4C[C@@]2(C)[C@@H]13 (some centres undefined) | 58% |
| Cc1cc(C)nc(/C=C/c2ccc(/C=C/c3cc(C)cc(C)n3)cc2)c1 | 7% |
| O=C1C=CC(=O)N1c1cccc(F)c1 | 93% (active) |
| O=C1NN(C2=NNC3(C(=O)N2)c2ccccc2-c2ccccc23)C(c2ccccc2)=N/C1=C/c1ccc(O)cc1 | -9% |
| CC1=NN(C(=O)c2ccc(Cl)cc2)C(=O)C1N=Nc1ccc(S(=O)(=O)Nc2ncccn2)cc1 (centres undefined) | 11% |
| CCN(CC)CCCNc1ncc(C)c2c1c1ccc3c(O)cccc3c1n2C | 21% |
| O=C1SCCN1/N=C/c1ccc([N+](=O)[O-])o1 | 34% |
| CC(C)(C)C1=NC(=S)SC2=NC(=O)C3(NN21)c1ccccc1-c1ccccc13 | 5% |
| Clc1ccc2oc(N3CCCCC3)nc2c1 | 2% |
| Cc1ccnc(NC(c2ccccc2)c2ccc3cccnc3c2O)c1 (centres undefined) | -3% |
| CC(=O)N(C1=C(Cl)C(=O)c2ccccc2C1=O)c1ccc(Cl)cc1 | 100% (active) |
| CSc1cc(C(=O)O)nc(N)n1 | 5% |
| COc1ccc([C@H]2c3cc4c(cc3OC(O)(CO)[C@H]2C(=O)O)OCO4)c(OC)c1 (some centres undefined) (tested in a mixture with another compound) | 0% |
| CC(C)C(C)OC(=O)Nc1cccc(O)c1 (centres undefined) | -66% |
| O=C(CC1(O)C(=O)Nc2c(Cl)ccc(Cl)c21)c1ccc(Cl)cc1Cl (centres undefined) | 18% |
| CCOC1(OCC)Oc2c(Cl)c(Cl)c(Cl)c(Cl)c2OC1(OCC)OCC | 12% |
| CCN(CC)CC(C)(C)C(=O)/C=C/c1ccc(Cl)c(Cl)c1 | 18% |
| O=C(Cl)c1cc(-c2ccc(Cl)cc2)nc2c(Cl)cccc12 | 5% |
| COC/C=N/Nc1ccc([N+](=O)[O-])cc1 | 90% (active) |
| Cn1c(N)c(NC(=O)CCl)c(=O)n(C)c1=O | -13% |
| CCOC(=O)C(C)(c1c(C)[nH]c2ccccc12)c1c(C)[nH]c2ccccc12 | 3% |

Same assay, conditions: S. cerevisiae sgs1 mgt1 strain, at 50.0 µM (retest, dose inferred, filed as 5.0), active compounds read high

| Structure (SMILES) | growth inhibition |
| --- | --- |
| CCOC(=O)c1ccc([N+](=O)[O-])o1 | 14% |
| c1cc[c]([Sn]([NH]c2ncnc3[nH]cnc23)([NH]c2ncnc3[nH]cnc23)[c]2ccccc2)cc1 | 96% (active) |
| CCCCN(CCCC)CCC(O)(c1ccc(OC)c2ccccc12)C(O)(CCN(CCCC)CCCC)c1ccc(OC)c2ccccc12 (centres undefined) | 99% (active) |
| CC(C)(C)c1ccc(OC(=O)Nc2ccc(Cl)cc2[N+](=O)[O-])c(Br)c1 | 37% |
| COC(=O)CCC(NC(=S)N/N=C/c1ccccn1)C(=O)OC (centres undefined) | 41% |
| O=C(Nc1ccccc1)OCCc1ccc(Br)cc1 | -11% |
| Cc1[nH]c2ccccc2c1/C=C1\C(=O)C2CCC1C2 (centres undefined) | 92% (active) |
| O=[N+]([O-])c1ccc2c(c1)OCO2 | 3% |
| CC(CO)[C@H]1OC(=O)C=C2[C@@]13O[C@@H]3[C@H]1OC(=O)[C@@]3(C)[C@H]4O[C@H]4C[C@@]2(C)[C@@H]13 (some centres undefined) | 97% (active) |
| Cc1cc(C)nc(/C=C/c2ccc(/C=C/c3cc(C)cc(C)n3)cc2)c1 | -1% |
| O=C1C=CC(=O)N1c1cccc(F)c1 | 99% (active) |
| O=C1NN(C2=NNC3(C(=O)N2)c2ccccc2-c2ccccc23)C(c2ccccc2)=N/C1=C/c1ccc(O)cc1 | 23% |
| CC1=NN(C(=O)c2ccc(Cl)cc2)C(=O)C1N=Nc1ccc(S(=O)(=O)Nc2ncccn2)cc1 (centres undefined) | 8% |
| CCN(CC)CCCNc1ncc(C)c2c1c1ccc3c(O)cccc3c1n2C | 40% |
| O=C1SCCN1/N=C/c1ccc([N+](=O)[O-])o1 | 92% (active) |
| CC(C)(C)C1=NC(=S)SC2=NC(=O)C3(NN21)c1ccccc1-c1ccccc13 | 78% (active) |
| Clc1ccc2oc(N3CCCCC3)nc2c1 | 6% |
| Cc1ccnc(NC(c2ccccc2)c2ccc3cccnc3c2O)c1 (centres undefined) | 95% (active) |
| CC(=O)N(C1=C(Cl)C(=O)c2ccccc2C1=O)c1ccc(Cl)cc1 | 99% (active) |
| CSc1cc(C(=O)O)nc(N)n1 | -1% |
| COc1ccc([C@H]2c3cc4c(cc3OC(O)(CO)[C@H]2C(=O)O)OCO4)c(OC)c1 (some centres undefined) (tested in a mixture with another compound) | 44% |
| CC(C)C(C)OC(=O)Nc1cccc(O)c1 (centres undefined) | -48% |
| O=C(CC1(O)C(=O)Nc2c(Cl)ccc(Cl)c21)c1ccc(Cl)cc1Cl (centres undefined) | 18% |
| CCOC1(OCC)Oc2c(Cl)c(Cl)c(Cl)c(Cl)c2OC1(OCC)OCC | 96% (active) |
| CCN(CC)CC(C)(C)C(=O)/C=C/c1ccc(Cl)c(Cl)c1 | 94% (active) |
| O=C(Cl)c1cc(-c2ccc(Cl)cc2)nc2c(Cl)cccc12 | 99% (active) |
| COC/C=N/Nc1ccc([N+](=O)[O-])cc1 | 98% (active) |
| Cn1c(N)c(NC(=O)CCl)c(=O)n(C)c1=O | -2% |
| CCOC(=O)C(C)(c1c(C)[nH]c2ccccc12)c1c(C)[nH]c2ccccc12 | 87% (active) |

Source: PubChem BioAssay (NCI)
